Measured values taken from PubChem BioAssay.

Assay: E. coli acrAB mutant growth effects, primary screen, E. coli filamentation inducers, strain DRC39, OD650, 48 h (AID 1179);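 also: screen aims at cell division blockers that make cells filament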
Conditions: E. coli DRC39 delta-acrAB growth, higher = more signal, called active from +8 up or from −8 down

z-score, inactive:
COCCOC(=O)N1C(=O)[C@@]2(c3cc(C#CCCO)ccc31)[C@H](C(=O)N1CCN(c3ncccn3)CC1)[C@H]1C(=O)O[C@H](c3ccccc3)[C@H](c3ccccc3)N1[C@@H]2c1ccc(OCCO)cc1 -0.548
CC[C@@H](O[Si](C#C[Si](C(C)C)(C(C)C)C(C)C)(C(C)C)C(C)C)c1cn(Cc2cccc(Cl)c2)nn1 0.309
COCCOC(=O)N1C(=O)[C@@]2(c3cc(C#CCC(C(=O)OC)C(=O)OC)ccc31)[C@H](c1ccc(O)cc1)N1[C@H](c3ccccc3)[C@H](c3ccccc3)OC(=O)[C@H]1[C@@H]2C(=O)N1CCc2cc(OC)c(OC)cc2C1 0.588
Cc1ccc(S[C@]2(C(=O)NCCN3CCOCC3)CC(=O)N(C(C)C)[C@@H]2c2ccc(CO)cc2I)cc1 1.65
CC(C)c1ccc(NN2C(C(O)c3ccccc3)C=CC3C(=O)N(c4ccccc4)C(=O)C32)cc1 (stereo unspecified) 0.289
CC(C)C(=C=CC[C@H](O)c1cccc(OCCO)c1)C[C@H](O)c1ccccn1 1.5
COCCOC(=O)N1C(=O)[C@@]2(c3cc(C#CCNC(N)=O)ccc31)[C@H](c1ccc(O)cc1)N1[C@H](c3ccccc3)[C@H](c3ccccc3)OC(=O)[C@H]1[C@@H]2C(=O)N1CCc2cc(OC)c(OC)cc2C1 -0.119
[N-]=[N+]=NCc1ccccc1[C@H]1OC(c2ccc(OCCCO)cc2)=N[C@@]1(Cc1ccccc1N=[N+]=[N-])C(=O)N1CCOCC1 -0.799
C=C(CCCC)/C(=C/C[C@@H](OC(C)=O)c1cccc(OCCO)c1)c1cc(C(=O)OC)ccc1OC 0.583
C=CCNC(=O)[C@H]1[C@@H]2C(=O)O[C@@H](c3ccccc3)[C@@H](c3ccccc3)N2[C@@H](c2ccc(OCCO)cc2)[C@]12C(=O)N(C(=O)OCCOC)c1ccc(C#CCC(C(=O)OC)C(=O)OC)cc12 0.475
C=CCOC(=O)[C@@H]1[C@H]2C(=O)O[C@H](c3ccccc3)[C@H](c3ccccc3)N2[C@H](c2ccc(OCCOC(=O)[C@@H]3C[C@@H]4C(=O)N[C@@H](CC(C)C)C(=O)N4[C@@H]3c3ccc(O)cc3)cc2)[C@@]12C(=O)Nc1ccc(I)cc12 -0.215
COC(=O)[C@@]1(Cc2ccc(F)cc2)[C@H]2c3cc(C(=O)N4CCCC4)n(C[C@H](O)CO)c3C[C@H]2CN1C(=O)c1ccccc1 -0.0414
COc1cc2c(cc1O)C(C)N(Cc1sc3ccccc3c1Cl)CC2 (stereo unspecified) 0.717
Cc1ccc(S(=O)(=O)N2[C@@H](c3ccccc3)C(C(=O)O)=CC[C@H]2c2ccc(F)cc2)cc1 0.0973
C=C(C(=O)CC[C@@H](OC(=O)c1ccccc1-c1ccccc1C(=O)O)c1ccc(OCCO)cc1)C(C)C -0.135
C=CC[C@H](OC(=O)Nc1ccc(SC)cc1)c1ccc(O)c(F)c1 -0.343
O=C1c2ccccc2[C@@]2(Cc3ccccc3N(CC(F)(F)F)C2=O)[C@H](c2ccc(CO)cc2)N1Cc1ccccc1 -1.66
C#CCN(C(=O)OC(C)(C)C)[C@H](CO)c1ccccc1 -0.652
COC(=O)[C@@]1(Cc2ccc(F)cc2)[C@H]2c3cc(C(=O)N4CCCC4)n(CCc4c[nH]c5cc(F)ccc45)c3C[C@H]2CN1C(=O)c1ccccc1 -0.55
CC[C@@H]1C=C(C(=O)O)[C@H](c2cccc(Cl)c2)N1S(=O)(=O)c1ccc(C)cc1 -0.55
C=CCNC(=O)[C@@H]1[C@H]2C(=O)O[C@H](c3ccccc3)[C@H](c3ccccc3)N2[C@H](c2ccc(OCCO)cc2)[C@@]12C(=O)N(C(=O)OCCOC)c1ccccc12 0.282
COCCCNC(=O)[C@@]1(CCC(=O)OC(C)(C)C)N=C(c2ccc(OCCCO)cc2)O[C@H]1c1ccccc1 1.22
CC(C)C[C@@H]1NC(=O)[C@@H]2C[C@H](C(=O)NCCCCCCNC(=O)CS)[C@H](c3ccc(O)cc3)N2C1=O -0.874
C=C(COC)/C(=C/C[C@@H](OC(=O)c1ccncc1)c1ccccc1OCCO)c1cnc2ccccc2c1 0.359
C=C(C(=O)CC[C@H](OC(=O)c1ccccc1-c1ccccc1C(=O)O)c1ccc(OCCO)cc1)C(C)C -0.698
COC(=O)Cn1c(C(=O)N(C)C)cc2c1C[C@H]1CN(C(=O)c3ccccc3)[C@@](Cc3ccccc3)(C(=O)OC)[C@@H]21 -1.15
COc1cc(Cc2cc3c(c(-c4ccccc4)n2)[Si](C(C)C)(C(C)C)OC3)cc(OC)c1OC 0.405
[N-]=[N+]=NCc1ccccc1[C@H]1OC(c2ccc(OCCCO)cc2)=N[C@@]1(Cc1ccccc1N=[N+]=[N-])C(=O)O -0.779
COC(=O)c1c2oc(c1C(=O)OC)C(=O)N[C@H](Cc1ccccc1)Cn1cc(nn1)C1(CCCCC1)NC(=O)N[C@H](CO)CC2 0.565
CC(C)N1CC=CC23O[C@@H]4/C=C\CCCOC(=O)C4[C@H]2C(=O)N(C(C)CO)[C@@H]3C1=O (stereo partly specified) 0.906
O=C1C2C=CC(C(O)C3CCCCC3)N(Nc3ccccc3F)C2C(=O)N1c1ccccc1 (stereo unspecified) -0.1
CC1CC/C=C\[C@H]2OC34C=CCN(C(C)C)C(=O)[C@H]3N(C(C)CO)C(=O)[C@@H]4C2C(=O)O1 (stereo partly specified) 0.553
CC(C)(C)OC(=O)CC[C@@]1(C(N)=O)N=C(c2ccc(OCCCO)cc2)O[C@@H]1c1ccccc1CN=[N+]=[N-] 0.131
O=C(NC1CC1)[C@@H]1c2ccccc2C(=O)N(C2CCCCC2)[C@H]1c1ccc(CO)cc1 0.138
COc1ccc(CCNC(=O)[C@@]2(c3ccc([N+](=O)[O-])cc3)CC(=O)N(C3CCCCC3)[C@@H]2c2ccc(CO)cc2I)cc1 -0.0406
C=C(COC)C(=O)CC[C@@H](OC(=O)c1ccccc1-c1ccccc1C(=O)O)c1ccccc1OCCO -0.129
